The structures appear in SMILES notation. “And” between values parts separate entries of the source, which are not always exact repeats. Equal values may be shown once. Inconclusive results are not listed. A call without a number means that no potency is given here. The source made the active and inactive calls. The call rests on the fitted dose curve.

Assay [1] in a line: Cytotoxicity counterscreen for inhibitors of SARS-CoV-2 cell entry (AID 1645845). Further: nearly all actives have a fitted effect of over 50% in size. Particulars: cell viability (SARS-CoV-2 entry assay cells); series mostly up to 57.1 µM. The essentials:
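After a 15 min room-temperature ATPLite 1step step, luminescence reflected ATP remaining in HEK293-ACE2 cells exposed to compound for 1 h plus 48 h at 37 C, with percent activity set by cell and no-cell controls.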
On the technique in general: Counterscreens check selectivity or assay interference.

Assay [2] is described as follows: Primary qHTS to identify inhibitors of SARS-CoV-2 cell entry (AID 1645846). Further: nearly all actives have a fitted effect of over 45% in size. Particulars: SARS-CoV-2 pseudovirus cell entry assay, luminescence; activity change, negative = inhibition: at 57.1 µM (top of the series) unless noted; series mostly up to 57.1 µM. Summed up:
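HEK293 cells stably expressing human ACE2, pre-treated 1 h with compound, then infected with MLV particles pseudotyped with Wuhan-Hu-1 spike (C-terminal 19-aa truncation). Luciferase luminescence after 48 h at 37 °C, normalised to spike PP and bald PP.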
A general note: Quantitative high-throughput screening tests each substance at several concentrations.
Potency means the concentration at half of the fitted maximal effect.

On to `O=C(NCC1CN(c2ccc(N3CCOCC3=O)cc2)C(=O)O1)c1ccc(Cl)s1` (stereo not drawn), for which, in assay [1], the Potency result was “inactive”. For the same compound, the activity change, negative = inhibition in assay [2] is -26.5% and -55.1%.
As for `CCC(C(=O)OCCN1CCOC(c2ccccc2)C1C)c1ccccc1` (stereo not drawn), the Potency result in assay [1] is “inactive”. Besides, the activity change, negative = inhibition in assay [2] was -21.8%.
For the compound `CCCCCC1Nc2cc(C(F)(F)F)c(S(N)(=O)=O)cc2S(=O)(=O)N1` (stereo not drawn), the Potency result in assay [1] and in assay [2] was “inactive” each time.
As to `Cn1cnc2c1c(=O)[nH]c(=O)n2C`, the Potency entry in assay [1] and in assay [2] was “inactive” in each case.
In the case of `Oc1cc(O)c2c(c1)O[C@H](c1ccc(O)c(O)c1)[C@H](O)C2`, in assay [1], the Potency result was “inactive”. In addition, the activity change, negative = inhibition in assay [2] was -5.55%.
For `Cc1nnc(C(=O)NC(C)(C)c2nc(C(=O)NCc3ccc(F)cc3)c(O)c(=O)n2C)o1`, the Potency result in assay [1] is “inactive”. The activity change, negative = inhibition in assay [2] is -86.5% and -69.6%.
Turning to `NC(N)=NCCC[C@H](N)C(=O)O`, the outcome in assay [1] and in assay [2] was “inactive [at 5.25 µM]” each time.
Turning to `CCOC(=O)[C@H](CCc1ccccc1)N[C@H]1CCc2ccccc2N(CC(=O)O)C1=O`, the Potency result in assay [1] is “inactive”. Besides, in assay [2], the activity change, negative = inhibition is -24.9%.
For `CC(C)C[C@@H](N)C(=O)O` the same measures were “inactive” and 3.85% [at 27.1 µM].
Consider `O=C(OCc1ccccc1)c1ccc(O)cc1`, for which the Potency entry in assay [1] and in assay [2] was “inactive” each time.
`CCC(=O)O[C@]1(C(=O)SCF)[C@H](C)C[C@H]2[C@@H]3C[C@H](F)C4=CC(=O)C=C[C@]4(C)[C@@]3(F)[C@@H](O)C[C@@]21C`: the Potency result in assay [1] and in assay [2] was “inactive” throughout.
For the compound `Nc1c(CC(=O)O)cccc1C(=O)c1ccc(Br)cc1`, the Potency entry in assay [1] and in assay [2] was “inactive” throughout.
Turning to `O=C(O)CCC(=O)Nc1ccc(S(=O)(=O)Nc2nccs2)cc1`, the Potency entry in assay [1] and in assay [2] was “inactive” in each case.
For `C=C1C[C@H]2[C@@H]3C=C(C)C4=CC(=O)CC[C@]4(C)[C@H]3CC[C@]2(C)[C@@]1(OC(C)=O)C(C)=O`, the Potency entry in assay [1] is “inactive”. Also, the activity change, negative = inhibition in assay [2] was 2.39%.
With `CCN[C@H]1C[C@H](C)S(=O)(=O)c2sc(S(N)(=O)=O)cc21`, the Potency entry in assay [1] is “inactive”. In assay [2], the Potency result is “inactive” and the activity change, negative = inhibition was -17.9%.
For `C[C@]12CCC(=O)C=C1CC[C@@H]1[C@@H]2[C@@H](O)C[C@@]2(C)[C@H]1CC[C@]2(O)C(=O)CO`, in assay [1], the Potency entry was “inactive”. In assay [2], the Potency entry was “inactive” and the activity change, negative = inhibition is 4.28%.
In the case of `Cc1cc(C(C)(C)C)cc(C)c1CC1=NCCN1`, the Potency result in assay [1] was “inactive”. In assay [2], the Potency entry is “inactive” and the activity change, negative = inhibition was -16.7%.
As for `CCCN(CCC)C(=O)C(CCC(=O)O)NC(=O)c1ccccc1` (stereo not drawn), the Potency entry in assay [1] is “inactive”. For the same compound, in assay [2], the Potency result was “inactive” and the activity change, negative = inhibition was 2.74%.
For `c1ccc([C@H]2CN3CCSC3=N2)cc1`, the Potency entry in assay [1] is “inactive”. Moreover, in assay [2], the Potency entry was “inactive” and the activity change, negative = inhibition is -16.1%.
`O=C(O)c1cccc(-c2noc(-c3ccccc3F)n2)c1`: the Potency in assay [1] was 6.31 µM (active). Also, in assay [2], the Potency result was “inactive” and the activity change, negative = inhibition was -78%.
On to `CCCCNc1cc(C(=O)O)cc(S(N)(=O)=O)c1Oc1ccccc1`, for which the Potency entry in assay [1] was “inactive”. In addition, in assay [2], the Potency result was “inactive” and the activity change, negative = inhibition was -16.4%.
`C/C=C/C(=O)N(CC)c1ccccc1C`: in assay [1], the Potency result is “inactive”. In addition, in assay [2], the Potency result is “inactive” and the activity change, negative = inhibition was -9.15%.
Take `CCCc1cc(C(N)=S)ccn1`: the Potency entry in assay [1] was “inactive”. Moreover, in assay [2], the Potency entry was “inactive” and the activity change, negative = inhibition was -4.59%.
As for `CCOC(=O)C(C)(C)Oc1ccc(Cl)cc1`, the Potency result in assay [1] and in assay [2] was “inactive” each time. The activity change, negative = inhibition in assay [2] was -63%.
`Cc1cc(=O)oc2cc(O)ccc12`: the Potency entry in assay [1] and in assay [2] was “inactive” each time. In assay [2], the activity change, negative = inhibition was -8.91%.
Regarding `COc1ccc2[nH]c(S(=O)Cc3ncc(C)c(OC)c3C)nc2n1` (stereo not drawn), the Potency result in assay [1] and in assay [2] was “inactive” throughout. Also, the activity change, negative = inhibition in assay [2] is -10.1%.
For `Cc1cc(C2CCCCC2)n(O)c(=O)c1`, the Potency in assay [2] is 17.8 µM (active).
As to `O=C1OC2(c3ccc(O)cc3Oc3cc(O)ccc32)c2ccccc21`, the Potency result in assay [2] was “inactive”.
Regarding `OC1C(O)C(O)C(O)C(O)C1O` (stereo not drawn), the activity change, negative = inhibition in assay [2] was -22.4%.
Still for that read-out and setting: next, `CN(C)CCN(Cc1cccs1)c1ccccn1`: -3.24%.

The record behind these values is PubChem BioAssay (NCATS).
